# Compound activity (PubChem)
# IL-1B inflam inh – inhibitors of inflammasome signaling (IL-1 beta secretion) | THP-1 LPS/ATP IL-1B secretion, AlphaLISA, 16 h; stronger effect = lower value | activity change, % at 57.5 µM | hit rate 4.7% among 360,000; in the data active means activity change below about -50%; inconclusive means mostly about -30% to -49%
#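 Secreted IL-1B measured by AlphaLISA bead assay after 16 h compound exposure of THP-1 cells; compounds (final up to 57.5 uM) added 1 h before LPS (250 ng/mL) and ATP (1.25 mM) stimulation; lower signal means less secretion.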
# TDP1 cell CPT – growth inhibition of DT40 Tdp1-/-;hTDP1 cells with camptothecin (screen for TDP1 inhibitors); chicken DT40 Tdp1-/-;hTDP1 cells + 20 nM CPT, ATP luminescence, 48 h; Potency, µM (titrated, usually from 46.2 µM), most hits filed as inhibitors; hit rate 12% among 420,000; further: nearly all actives have a fitted effect of over 55% in size
#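 Chicken DT40 Tdp1-/- cells complemented with human TDP1, 400 cells/well, exposed to compounds plus 20 nM camptothecin for at least 48 h at 37 C; viability read as ATP content by CellTiter-Glo luminescence.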
# Gal4-VP16 FLuc – Gal4-VP16 reporter inhibition counter-screen. Drosophila S2 Gal4-VP16 UAS-luciferase, luminescence, 20 h. Potency, µM (top dose mostly 53.6 µM), actives largely listed as inhibitors. hit rate 3.5% among 310,000;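 further: Gal4-VP16 expression switched on by copper sulfate through the metallothionein promoter; nearly all actives have a fitted effect of over 50% in size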
# LDHA block – inhibitors of human lactate dehydrogenase A | hit rate 0.15% among 480,000 | activity change, % (values are at about 110 or 230 µM) | purified LDHA, NADH/diaphorase-resazurin fluorescence; stronger effect = lower value | P00338; in the data active means activity change below about -30%; inconclusive means mostly about -25% to -30%
#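 Human LDH5 at 2 nM final in Tris HCl pH 7.4 with 0.06 mM NADH and 0.2 mM pyruvate, reacted 5 minutes at room temperature. Remaining NADH coupled via diaphorase/resazurin; resorufin fluorescence read at 0 and 20 minutes, normalized to enzyme-free and DMSO wells.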
# RORg inh – inhibitors of mouse ROR gamma transcriptional activity. P51450. Drosophila S2 Gal4-RORgamma UAS-luciferase reporter, 20 h. Potency, µM (titrated, usually from 53.6 µM), usual class: inhibitors. hit rate 5.4% among 310,000. AID 2551; further: nearly all actives have a fitted effect of over 60% in size
# Target sequence (P51450 whole entry, looked up, the tested form may be a part): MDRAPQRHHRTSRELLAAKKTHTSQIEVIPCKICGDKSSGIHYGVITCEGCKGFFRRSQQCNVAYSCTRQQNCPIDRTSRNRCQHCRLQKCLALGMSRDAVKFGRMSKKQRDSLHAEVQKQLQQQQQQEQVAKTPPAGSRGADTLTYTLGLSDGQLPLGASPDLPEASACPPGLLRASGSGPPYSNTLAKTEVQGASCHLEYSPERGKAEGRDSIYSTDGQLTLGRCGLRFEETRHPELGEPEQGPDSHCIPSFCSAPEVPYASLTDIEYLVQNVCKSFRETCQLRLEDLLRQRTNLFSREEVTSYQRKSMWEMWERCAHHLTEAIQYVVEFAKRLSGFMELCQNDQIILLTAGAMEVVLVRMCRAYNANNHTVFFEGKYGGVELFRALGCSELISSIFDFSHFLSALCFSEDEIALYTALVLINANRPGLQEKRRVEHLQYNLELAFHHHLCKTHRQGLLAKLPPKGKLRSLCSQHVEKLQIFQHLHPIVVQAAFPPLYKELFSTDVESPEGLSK
#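 Compounds are pin-transferred onto Drosophila Schneider cells expressing a copper-inducible Gal4–ROR gamma transactivation domain fusion. After 1 hr, copper sulfate is added to 700 uM final; luciferase is read 20 hr later.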
# DT40 TDP1 no CPT – qHTS for Inhibitors of human tyrosyl-DNA phosphodiesterase 1 (TDP1): qHTS in cells in absence of CPT | DT40 Tdp1-/- hTDP1 cells, no CPT, ATP luminescence, 48 h | Potency, µM (doses to about 46.2 µM), most hits filed as inhibitors | hit rate 15% among 420,000 | AID 686978, 2013; further: nearly all actives have a fitted effect of over 55% in size
#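 Readout: luminescence from CellTiter-Glo after 30 min in the dark at RT. Cells: DT40 Tdp1-/- with stable hTDP1, 400/well. Exposure: compounds alone, ≥48 hr, 37 °C.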
# A number is an active result; n = inactive; u = inconclusive; x = no result given; [ ] = dose if it differs, or a comment. In the library only some 18% were active in any assay of this set; here they are far more common. Unless noted, the call rests on the fitted dose curve; in most records, active means well fitted curve in the direction sought with a large enough effect; inconclusive means small, poorly fitted or top-dose-only effect, or another doubt; inactive means no such curve, though single readings can be large; an effect the other way counts as inactive or inconclusive.
SMILES,IL-1B inflam inh,TDP1 cell CPT,Gal4-VP16 FLuc,LDHA block,RORg inh,DT40 TDP1 no CPT
CN1CCN(c2ccc(NC(=O)c3cccc(Cl)c3)nc2)CC1,x,x,x,n,x,x
Cc1c(-c2ccccc2)oc2c(C(=O)N3CCCC(C)C3)cccc2c1=O (stereo not drawn),x,x,x,n,x,x
COc1ccc(C(NC(=O)c2nn(C)c(=O)c3ccccc23)C(C)C)cc1 (stereo not drawn),x,x,x,n,x,x
C=CCNC(=S)NNC(=O)c1csc(C)c1C,n,n,7.9µM,n,u,n
CC(C)CCn1c(O)c(N=NC(=O)Cn2ccc(C(F)(F)F)n2)c2ccccc21,n,21µM,n,n,n,23µM
O=S(=O)(NC1=NCN(CCc2ccccc2)CN1)c1ccc(Br)cc1,x,x,x,n,x,x
O=C(CCN1C(=O)/C(=C\c2ccccc2)SC1=S)N1CCOCC1,-63.2,8.2µM,n,n,n,10.3µM
CN(C)S(=O)(=O)c1ccc(Cl)c(C(=O)Nc2ccccc2[N+](=O)[O-])c1,n,n,n,n,n,n
O=C(Nc1cccc(S(=O)(=O)N2CCCCC2)c1)C1CCN(C(=O)c2ccc(Cl)cc2)CC1,n,u,x,n,x,u
c1ccc(COc2ccccc2CNC23CC4CC(CC(C4)C2)C3)cc1,-95,18µM,u,n,u,15µM
Cc1cc(C)nc(NC(c2ccccn2)c2cc(C)sc2NC(=O)c2ccco2)n1 (stereo not drawn),x,x,x,n,x,x
CCN(CC(=O)Nc1c(F)cccc1F)C(=O)C1CCN(C(=O)c2ccc(Cl)cc2)CC1,n,n,x,n,x,n
O=C(Nc1oc2ccc(Cl)cc2c(=O)c1-c1ccccc1)c1ccc([N+](=O)[O-])cc1,x,x,x,n,x,x
O=C1CCCC2=C1C(c1cccc(Cl)c1Cl)CC(=O)N2c1ccc(F)cc1 (stereo not drawn),x,x,x,n,x,x
CCOC(=O)c1cc2cc(Oc3ccccc3)ccc2n1C,x,x,x,n,x,x
O=C(OC/C=C/c1ccccc1)c1c[nH]c2ccccc12,x,x,x,n,x,x
O=C(c1cc(-c2ccccc2Cl)on1)N1CCCC1,n,n,u,n,13µM,n
O=C(c1cccc(S(=O)(=O)N2CCc3ccccc32)c1)N1CCN(c2ccccn2)CC1,n,u,n,n,n,23µM
Cc1c(NC(=O)c2cc3ccccc3o2)c(=O)n(-c2ccccc2)n1C,n,n,n,n,n,n
CC(C)c1ccc(/C=C2\SC(N3CCCC3)=NC2=O)cc1,u,u,n,n,u,23µM
CCCN=C(N)/C(C(=O)OCC)=C(\O)c1ccc(OC)cc1,n,n,n,n,n,n
COc1cc(C(=O)O/N=C2\C=CC(=O)C(C)=C2)cc(OC)c1OC,-72,6.5µM,5.6µM,n,5µM,16µM
Brc1ccccc1CNCc1ccc(Cn2cncn2)cc1,x,x,x,n,x,x
CCC(C)Oc1ccccc1/C=C(\C#N)c1nc2ccccc2[nH]1 (stereo not drawn),x,x,x,n,x,x
CC1CCC(NC(=O)CN2C(=O)C(C)(C)c3cc(S(=O)(=O)N4CCC(C)CC4)ccc32)CC1 (stereo not drawn),x,x,x,n,x,x
SMILES,IL-1B inflam inh,TDP1 cell CPT,Gal4-VP16 FLuc,LDHA block,RORg inh,DT40 TDP1 no CPT
CCN(CC)S(=O)(=O)c1ccc(OC)c(NC(=O)c2cccc(C)c2[N+](=O)[O-])c1,u,u,n,n,n,n
OCCNc1nc(NCCC2=CCCCC2)nc(N2CCOCC2)n1,n,20.6µM,u,n,u,20.6µM
Cc1nn(CCCC(=O)NCc2ccccc2)c(=O)c2c1sc1ccccc12,x,u,x,n,x,n
CC(C)CC1C(=O)N(Cc2cn(CC3CCCCC3)nn2)CCS(=O)(=O)N1Cc1ccc(-c2ccncc2)cc1 (stereo not drawn),n,u,x,n,x,15µM
CCOc1ccccc1CNC(=O)c1oc2c(c1C)-c1nn(Cc3cccc(Cl)c3)cc1CC2,x,u,x,n,x,20.6µM
Cc1ccc(-c2cc(C(=O)NCc3ccccn3)c3ccccc3n2)cc1,n,u,n,n,n,16µM
CCOC(=O)C1=C(C)N(c2ccccc2)C(=O)/C1=C\c1cccs1,u,u,n,n,n,u
Cc1ccoc1C(=O)Nc1cccc2ccccc12,n,9.2µM,u,n,n,20.6µM
Cc1ccc(Cl)cc1Nc1sc(C(=O)c2ccc(F)cc2)c(N)c1S(C)(=O)=O,x,16µM,x,n,x,u
CC(CCc1ccc(O)cc1)N1CCC(Oc2ccc(C(=O)N3CCCC3)cc2)CC1 (stereo not drawn),n,n,n,n,n,n
CC(CCc1ccco1)NC(=O)CCc1nnc2ccc(N3CCC4(CC3)OCCO4)nn12 (stereo not drawn),x,x,x,n,x,x
O=[N+]([O-])c1ccc(S(=O)(=O)N2CCN(Cc3ccco3)CC2)cc1,n,n,n,n,n,u
O=S(=O)(NCC(Nc1ccccc1)c1ccccc1)c1ccc(Cl)cc1 (stereo not drawn),-79.2,u,u,n,n,29.1µM
Cc1cccc(C(=O)Nc2nnc(C3=COCCO3)o2)c1,n,u,1µM,n,0.5µM,u
CC(=O)c1ccc(S(=O)(=O)NCC(=O)NC(c2nc3ccccc3[nH]2)C(C)C)cc1 (stereo not drawn),n,u,x,n,x,u
CCN(C(=O)c1sc2nc3n(c(=O)c2c1C)CCCCC3)c1ccccc1,x,x,x,n,x,x
Cn1nc(C(=O)NCC2CCN(C3CC3)C2)c2ccccc2c1=O (stereo not drawn),x,x,x,n,x,x
COc1cc(CCNC(=O)c2ccc3c(c2)c(C)c(C)n3Cc2cccc(C)c2)cc(OC)c1OC,x,7.3µM,x,n,x,5.2µM
COc1cc(/C=C2/NC(=O)NC2=O)ccc1OCc1cccc(F)c1,x,x,x,n,x,x
Cc1cccc(N2C(=O)C(CC(=O)Nc3cccc(F)c3)N(Cc3cccs3)C2=O)c1 (stereo not drawn),x,u,x,n,x,18µM
CSc1ccc(C2=NN(S(C)(=O)=O)C(c3ccc4nccnc4c3)C2)cc1 (stereo not drawn),x,x,x,n,x,x
Fc1ccc(-c2nnn(Cc3cc(Cl)c4c(c3)OCCCO4)n2)cc1,x,x,x,n,x,x
O=C(CN1C(=O)NC2(CCCC2)C1=O)OCc1cc(=O)n2cc(Br)ccc2n1,n,n,n,n,3.2µM,n
OCC1(Cc2cccc(Cl)c2)CCCN(Cc2cnn(-c3ccccc3)c2)C1 (stereo not drawn),n,u,n,n,n,13µM
COc1ccc(Nc2nc(Nc3ccc(C)c(Cl)c3)c3nccnc3n2)cc1,x,x,x,n,x,x
SMILES,IL-1B inflam inh,TDP1 cell CPT,Gal4-VP16 FLuc,LDHA block,RORg inh,DT40 TDP1 no CPT
Cc1ccccc1NC(=O)Nc1nc(C(N)c2ccccc2)cs1 (stereo not drawn),u,u,x,n,x,u
CCN(C(=O)c1cn(CC(C)C)c(=O)c2cc(OC)c(OC)cc12)c1cc(OC)ccc1OC,x,13µM,x,n,x,14.6µM
C/C(=N\NC(=S)Nc1cccc(C)c1)c1cc2ccccc2o1,n,u,u,n,2.51µM,u
O=C(Nc1cccc(C(F)(F)F)c1)c1noc2c1CCCC2,x,x,x,n,x,x
COc1ccc(CNC(=O)CSCc2cnn(-c3ccccc3)c2-n2cccc2)cc1,n,n,n,n,n,23.1µM
Cc1ccccc1C(=O)NCC(=O)NNC(=S)NC(=O)c1ccccc1C,n,n,u,n,5.62µM,u
COCCNc1ncnc2c1cnn2Cc1ccccc1Cl,n,u,n,n,n,18µM
O=C(NCCC(c1ccccc1)c1ccccc1)c1ccc2ccccc2n1,x,x,x,n,x,x
FC(F)(F)c1c(C(F)(F)C(F)(F)F)nc2ccccc2c1Nc1ccccc1,x,x,x,n,x,x
